In PubChem BioAssay AID504336 (NMMLSC, 2011) one finds GFP response relative to DMSO data, which are given here for 19 compounds.

Each structure is given as a SMILES string. The source made the active and inactive calls.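 The calls were made as follows: active = compounds whose GFP signal falls below 65% of the DMSO control level; inconclusive = fewer than 70 yeast cells counted in the well; inactive = the rest.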

A short description of the test: TOR branch reporter RPL19A-GFP response – cell-based, S. cerevisiae, third cherry pick, flow cytometry, confirmation (AID 504336).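 Also: median GFP fluorescence of all gated yeast cells by flow cytometry; ratio of well median fluorescence to plate mean of DMSO wells with DMSO = 100%.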 The settings on record: S. cerevisiae RPL19A-GFP strain, 3 h, at 10 µM, hits give low values. A general note: A flow cytometer gives signals particle by particle.
On to `O=C1c2ccccc2C(=O)c2c1cccc2N(CCO)CCO`, for which the GFP response relative to DMSO was 99.8% (inactive).

Regarding `C=CCNc1nc(N)c([N+](=O)[O-])c(Nc2cccc(Cl)c2)n1`, the GFP response relative to DMSO was 104% (inactive). Consider `COc1ccc(OC)c2c(C)cc(C)nc12`, for which the GFP response relative to DMSO was 98.5% (inactive). Under `O=C(O)c1ccc2cccnc2c1O` stands 100% (inactive).

As to `CNc1nc(N)c([N+](=O)[O-])c(Nc2cccc(Cl)c2)n1`, the GFP response relative to DMSO is 94.1% (inactive).

In the case of `Nc1nc(NCCOCCO)nc(Nc2cccc(F)c2)c1[N+](=O)[O-]`, the GFP response relative to DMSO was 102% (inactive). In the case of `O=c1cc(C(F)(F)F)[nH]c2c(OC(F)(F)F)cccc12`, the GFP response relative to DMSO is 101% (inactive). In the case of `OCc1ccnc2c(O)cccc12`, the GFP response relative to DMSO was 99.1% (inactive). Under `O=C(N/N=C/c1ccccc1F)c1cccc2ccccc12` stands 100% (inactive); under `COc1cc(=O)n(C)c2c(O)cccc12`, 101% (inactive); under `C[n+]1cccc2c(Br)ccc([O-])c21`, 101% (inactive). The value for `Cc1ccc(Nc2nc(N)[nH]c(=O)c2N=O)cc1` was 102% (inactive).

Regarding `Nc1ccc(O)c2c1C(=O)c1ccccc1C2=O`, the GFP response relative to DMSO was 98.5% (inactive). Under `CCC(=O)Nn1cnc2c(c1=O)C1(CCCCC1)Cc1ccccc1-2` stands 103% (inactive); under `COc1ccccc1Nc1nc(NCCO)nc(N)c1[N+](=O)[O-]`, 102% (inactive). The value for `COc1cccc(OCc2cc(C(=O)N3CCN(C)C(c4ccccc4)C3)no2)c1` (centres undefined) was 96.5% (inactive); that for `CCc1c(C)nc2c(OC)cccc2c1Cl` was 102% (inactive). For `Cc1cn2c(N)c(C=C3C=C(Cl)C(=O)C(Cl)=C3)c(=O)nc2s1`, the GFP response relative to DMSO was 104% (inactive). `COc1ccc(OC)c2c(=O)cc(C(=O)O)[nH]c12`: the GFP response relative to DMSO is 92.3% (inactive).
